In PubChem BioAssay (EPA / NIEHS) one finds outcome and AC50 data, which are given here for 44 compounds.

Records with an inconclusive call do not appear. Activity calls are given as the source filed them. The calls were made as follows, unless noted: active = hit-call score of the fitted dose curve at least 0.9, where 1 is the maximum; inconclusive = response in the unintended direction; inactive = score below 0.9.

Experiment [1] is described as follows: Tanguay_ZF_120hpf_TR_legacy: (Legacy) Oregon State University Tanguay Lab 120 Hour Post-fertilization zebrafish Assay for Touch Response (AID 2283667). In outline: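 Tropical 5D wild-type zebrafish embryos statically exposed to 120 hpf at 28°C, sealed and dark-covered, 0.64% DMSO final; touch response scored as present/absent by brightfield microscopy at 120 hpf. Trimethyltin chloride 5 uM positive control; dead embryos not scored.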

The nature of experiment [2]: CCTE_Padilla_ZF_144hpf_TERATOSCORE: (Legacy) CCTE's 144 Hour Post-fertilization zebrafish Assay Teratoscore, Padilla Lab (AID 2283679; active = hit-call score of the fitted dose curve at least 0.9, where 1 is the maximum; inactive = score below 0.9;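 as to AC50: zebrafish embryos with chorions exposed by immersion from 6-8 hpf to 5 dpf with daily renewal; teratogenicity score from eye scoring of death hatching and malformations at 144 hpf; higher score means more developmental defects relative to DMSO baseline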). The procedure, abridged:
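Larvae scored by eye at 144 hpf for death, hatching and malformations after a day in clean Hanks'. Before that, daily-renewed exposure at 80 uM (0.4% DMSO, 26C) from roughly 6-8 hpf through 5 dpf, 4 embryos per chemical.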

A short description of experiment [3]: CEETOX_H295R_MTT_cell_viability: Viability Assessment in the CeeTox HT-H295R MTT Assay (AID 2283718; active = hit-call score of the fitted dose curve at least 0.9, where 1 is the maximum; inactive = score below 0.9;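 as to AC50: curve fitted both ways so AC50 may mark viability loss or gain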). The procedure, abridged: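 Human H295R adrenal cells, prestimulated 48 h with 10 uM forskolin, were exposed 48 h to chemicals in 0.1% DMSO. Viability was measured in the same wells by MTT (0.5 mg/ml, 4 h, 37 C), absorbance 570/650 nm, as percent of controls.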

Experiment [4] can be described thus: Tanguay_ZF_120hpf_ActivityScore_legacy: (Legacy) Oregon State University Tanguay Lab 120 Hour Post-fertilization zebrafish Assay Score for Activity (AID 2283742).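 As to AC50: dechorionated Tropical 5D wild-type zebrafish embryos held singly per well; static exposure from 6 hpf until 120 hpf at 28 °C.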 In outline:
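Dechorionated Tropical 5D embryos, one per well from 6 hpf, statically exposed to 120 hpf at 28 °C in 0.64% DMSO. Mortality and malformations scored binary by brightfield microscopy; activity score combines 18 endpoints, fitted positively versus DMSO.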

Experiment [5] can be described thus: STM_H9_OrnithineISnorm_perc: Stemina devTOX quickPredict H9 human embryonic stem cell (hESC)-based Assay for Ornithine (ORN) Metabolite Biomarker, Normalized (AID 2283712; active = hit-call score of the fitted dose curve at least 0.9, where 1 is the maximum; inactive = score below 0.9;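 also: ornithine released into spent medium during last day measured by mass spectrometry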). The procedure, abridged: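 Undifferentiated pluripotent H9 hESCs were exposed to compound for 72h, with media and compound replaced every 24h. Ornithine in final 24-h conditioned media was measured by UPLC-HRMS, normalized to 13C-labeled spike-in standard and to median 0.1% DMSO control.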

The nature of experiment [6]: STM_H9_CystineISnorm_perc: Stemina devTOX quickPredict H9 human embryonic stem cell (hESC)-based Assay for Cystine (CYSS) Metabolite Biomarker, Normalized (AID 2283713; active = hit-call score of the fitted dose curve at least 0.9, where 1 is the maximum; inactive = score below 0.9). The procedure, abridged: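 Undifferentiated H9 hESCs were exposed to compound for 72h, with medium and compound replaced every 24h. Final-24h conditioned medium was deproteinized and analyzed by UPLC-HRMS. Cystine EIC area was normalized to spiked C13 standard and 0.1% DMSO median.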

The nature of experiment [7]: STM_H9_OrnCyssISnorm_ratio: Stemina devTOX quickPredict H9 human embryonic stem cell (hESC)-based Assay for Ornithine (ORN):Cystine (CYSS) Ratio (AID 2283714). In outline: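 Undifferentiated H9 hESCs exposed 72 h, media and compound replaced every 24 h; final 24-h conditioned media deproteinized and analysed by UPLC-HRMS against C13 spike-ins. Value is the internal-standard-normalized ORN/CYSS ratio versus 0.1% DMSO.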

Experiment [8] is described as follows: CCTE_Simmons_CellTiterGLO_HEK293T: Viability Assessment in CCTE's Assays for Thyroperoxidase (TPO) Inhibition, Simmons Lab (AID 2283665). The procedure, abridged:
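HEK293T cells in DMEM with 1% FBS were dosed with 8 concentrations (5 nM–87.5 uM final, 0.5% DMSO) for 24 hr at 37C; ATP content was read by CellTiter-Glo luminescence, loss-of-signal versus DMSO, three biological replicates.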
For orientation: ATP-based viability assays read luminescence as a measure of living cells.

The test system of experiment [9] is Thyroperoxidase (TPO), gene 445522. As to the kind of experiment: CCTE_Simmons_GUA_TPO: CCTE's Guaiacol Assay for Thyroperoxidase (TPO) Inhibition, Simmons Lab (AID 2283750). The procedure, abridged:
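Porcine thyroid microsomes (25 ug) in 200mM potassium phosphate, preincubated 30 s at 37C with compound (8 concentrations, 5 nM–87.5 uM) and 35mM guaiacol; 1mM H2O2 starts reaction. Absorbance change at 450nm over first 80 s; loss of signal versus DMSO, three replicates.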

Read-out in experiment [10]: Cytochrome P450 (CYP24A1_1), CYP24A1 (gene 1591)
Nature of the experiment: LTEA_HepaRG_CYP24A1_1: Life Technologies and Expression Analysis (LTEA) Assay for Cytochrome P450 (CYP24A1_1) using HepaRG (AID 2283671; active = hit-call score of the fitted dose curve at least 0.9, where 1 is the maximum; inactive = score below 0.9). The note with it: mRNA level, 48 h; actives raise or lower the signal. In outline:
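Differentiated human HepaRG cells in serum-free induction medium, exposed 48 h in duplicate to eight half-log concentrations from 100 uM top, 0.5% DMSO. Transcript measured by TaqMan qRT-PCR, normalised to ACTB, GAPDH, POLR2A; bidirectional fitting versus DMSO.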

Turning to `COc1ccc(/C=C/S(=O)(=O)NC(=O)c2ccc(C)cc2Cl)cc1`, the outcome in experiment [1], in [2] and in experiment [4] was inactive. The AC50 (as a rule, the midpoint of the concentration-response curve, whichever way the signal moves) in experiment [3] was 3.37 µM (active).
In the case of `CC[C@H]1CC[C@H](NCc2cc3c(cc2OC)[C@H]2C[C@H]2C(=O)N3C)[C@H](c2ccccc2)N1`, the outcome in experiment [1], in experiment [3] and in experiment [4] was inactive. Moreover, the AC50 is 9.25 µM (active) in experiment [5], 7.32 µM (active) in experiment [6] and 8.66 µM (active) in experiment [7].
Turning to `CC1(C)C(=O)N(Br)C(=O)N1Br`, the compound was classed as inactive in experiment [1], in [2] and in [4].
In the case of `CNCc1ccc(NC(=O)c2c[nH]c3c2C(=O)CCC3)cc1`, the result in experiment [1], in [5], in experiment [6], in [7] and in experiment [4] was inactive.
`Nc1nc2ncc(CNc3ccc(C(=O)N[C@@H](CCC(=O)O)C(=O)O)cc3)nc2c(=O)[nH]1`: the call in experiment [8], in experiment [2], in experiment [5], in [6], in experiment [4] and in experiment [9] was inactive.
Take `Cc1[nH]cnc1C[C@H]1CCc2c(C)c3ccccc3n2C1=O`: the call in experiment [1] and in experiment [4] was inactive. The half-maximal activity concentration (AC50) in experiment [2] is 13.8 µM (active).
Regarding `CC(C)CCO`, the outcome in experiment [1], in [2], in [5] and in experiment [4] was inactive. In addition, the half-maximal activity concentration (AC50) in experiment [6] is 0.118 µM (active).
With `CC(=O)OCCC(C)C`, the result in experiment [1], in experiment [2] and in experiment [4] was inactive.
`C=CCCCCCCCCC(=O)O`: the outcome in experiment [1], in [3] and in [4] was inactive. In [2], the half-maximal activity concentration (AC50) was 60.1 µM (active).
`CC(C)CC(C)(O)C#CC(C)(O)CC(C)C` (stereo not given): the result in experiment [1], in experiment [3] and in experiment [4] was inactive. The concentration at half-maximal activity (AC50) in experiment [5] was 75 µM (active); in experiment [6] it was 60.1 µM (active); in [7], 63.2 µM (active).
Take `Clc1nc(Cl)c(Cl)c(Cl)c1Cl`: the compound was called inactive in [1] and in experiment [4]. For the same compound, the AC50 in [2] was 8.13 µM (active).
For the compound `Cn1c(=O)cc(Oc2ccc(F)cc2F)c2cnc(NCC(C)(C)O)nc21`, the outcome in experiment [1], in [2], in experiment [5], in [6], in experiment [7] and in [3] was inactive. Besides, the compound was called inactive in experiment [4].
`Fc1ccccc1[C@@H](F)COC1CCC(Nc2ncnc3[nH]ncc23)CC1` (stereo not given in full): the compound was classed as inactive in experiment [1], in [5], in experiment [6], in [7] and in experiment [4]. The values for the AC50 in experiment [2] and in experiment [3] were 13.8 µM (active) and 6.77 µM (active), respectively.
Take `CCOC(=O)CC(CC(=O)OCC)(OC(C)=O)C(=O)OCC`: the compound was called inactive in [1], in experiment [2] and in experiment [4].
Consider `CC(C)=CCCC(C)=CC=O`, for which the outcome in experiment [8], in experiment [6] and in [4] was inactive. The AC50 in experiment [5] is 0.0217 µM (active).
Take `CCc1cc(SCc2sc(-c3ccc(C(F)(F)F)cc3)nc2CN2CCN(c3ccc(OC)cc3)CC2)ccc1OCC(=O)O`: the compound was called inactive in experiment [1]. In addition, the concentration at half-maximal activity (AC50) in [2] is 5.47 µM (active); in experiment [4], 61.5 µM (active).
Turning to `CCCCCCCCCCCCc1ccccc1`, the compound was called inactive in experiment [1], in experiment [2], in [5], in [6] and in [4].
For the compound `CCCC(=O)OCC`, the outcome in experiment [1] and in experiment [4] was inactive.
`CC(O)CN(CCN(CC(C)O)CC(C)O)CC(C)O` (stereo not given): the result in [1] and in experiment [4] was inactive.
Consider `Cc1ccc(O)cc1`, for which the call in experiment [1], in experiment [3] and in [4] was inactive.
With `COCCOc1cc2cc(C(=O)NC3CCN(C(C)C)CC3)n(CC(=O)Nc3ccc(Cl)cn3)c2cn1`, the result in experiment [1] and in experiment [4] was inactive.
On to `CCOCCO`, for which the outcome in experiment [1] and in experiment [4] was inactive.
`O=C(O)c1cc(N=Nc2ccc(S(=O)(=O)Nc3ccccn3)cc2)ccc1O`: the outcome in [4] was inactive.
Regarding `C1=CCCC=CCCC=CCC1`, the outcome in experiment [1] and in [4] was inactive.
On to `C1N2CN3CN1CN(C2)C3`, for which the result in experiment [1] and in experiment [4] was inactive.
As for `Cc1c(-c2cccnc2)c2ccccc2n1CCCCC(=O)O`, in [2], the AC50 was 58.5 µM (active). Also, the call in experiment [3] and in experiment [4] was inactive.
For the compound `COC(=O)c1ccccc1O`, the outcome in experiment [1] and in experiment [4] was inactive.
For `COC(=O)c1c(Cl)c(Cl)c(C(=O)OC)c(Cl)c1Cl`, the call in [3] and in [4] was inactive.
For the compound `Cn1c(=O)c2c(ncn2C)n(C)c1=O`, the compound was classed as inactive in experiment [1], in experiment [5] and in experiment [4]. Moreover, the concentration at half-maximal activity (AC50) in [6] is 181 µM (active).
As for `O=C1OC(=O)C2C3C=CC(C3)C12` (stereo not given), the compound was called inactive in experiment [1] and in [4].
Consider `CCN(C(=O)c1cc(C)cc(OC[C@H](C)Nc2ccncc2)c1)C(C)C`, for which the outcome in experiment [1], in [5] and in experiment [4] was inactive. Also, the AC50 in [6] and in experiment [7] was 7 µM (active) each time.
With `O=C1CCC(N2C(=O)c3ccccc3C2=O)C(=O)N1` (stereo not given), the results for the half-maximal activity concentration (AC50) in [5] and in experiment [7] were 0.124 µM (active) and 0.121 µM (active), respectively. Moreover, the result in experiment [6] and in experiment [4] was inactive.
As for `O=c1[nH]c2ccc(S(=O)CCN3CCC(Cc4ccc(F)cc4)CC3)cc2o1` (stereo not given), the result in experiment [5], in [3] and in [4] was inactive. Moreover, the concentration at half-maximal activity (AC50) in experiment [6] is 3.91 µM (active); in experiment [7], 5 µM (active).
For the compound `O=C(O)c1cccc(Oc2ccccc2)c1`, the call in experiment [10] and in experiment [4] was inactive. Also, in experiment [2], the half-maximal activity concentration (AC50) was 65.2 µM (active).
In the case of `Cc1ccc(S(=O)(=O)O)cc1C`, the outcome in [1] and in experiment [4] was inactive.
For `CNS(=O)(=O)c1cc(C(=O)N2CCC(CCN3C4CCC3CC(n3c(C)nc5ccccc53)C4)(c3cccc(F)c3)CC2)c(Cl)cc1F` (stereo not given), the compound was classed as inactive in [1], in experiment [3] and in experiment [4].
As to `CCOCCOCCOCCO`, the outcome in experiment [1] and in experiment [4] was inactive.
For the compound `CC[C@H]1OC(=O)[C@H](C)[C@@H](O[C@H]2C[C@@](C)(OC)[C@@H](O)[C@H](C)O2)[C@H](C)[C@@H](O[C@@H]2O[C@H](C)C[C@H](N(C)C)[C@H]2O)[C@](C)(O)C[C@@H](C)C(=O)[C@H](C)[C@@H](O)[C@]1(C)O`, the compound was classed as inactive in [4].
`CC(=O)OC[C@H]1O[C@@](COC(C)=O)(O[C@H]2O[C@H](COC(C)=O)[C@@H](OC(C)=O)[C@H](OC(C)=O)[C@H]2OC(C)=O)[C@@H](OC(C)=O)[C@@H]1OC(C)=O`: the compound was called inactive in [1] and in [4].
Take `CCCCC(CC)COC(=O)c1ccc(C(=O)OCC(CC)CCCC)cc1` (stereo not given): the outcome in [1], in experiment [3] and in experiment [4] was inactive.
For `O=C1CCCCCN1`, the compound was called inactive in experiment [1] and in experiment [4].
As to `Cc1ccc(C)c(O)c1`, the call in [1] and in experiment [4] was inactive.
As to `O=C(O)CC(O)C(=O)O` (stereo not given), the compound was called inactive in [1] and in experiment [4].
On to `CCCCCCCCCCCCCCCO`, for which the call in [1] and in [4] was inactive. Further, the AC50 in [3] is 0.0667 µM (active).
